HPGD inh = inhibitors of human 15-hydroxyprostaglandin dehydrogenase (HPGD); Potency, µM, without a hit: at the highest dose activity change, negative = inhibition, hits mostly inhibitors; purified HPGD, NADH fluorescence kinetic, PGE2 substrate; P15428; actives 4.3% (n = 150,000); further: on the % scale 0 is the no-effect control and ±100 the full control effect
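20 nM HPGD preincubated 15 min at room temperature with compound in 50 mM Tris-HCl pH 8, 0.01% Tween 20. Started with 1 mM NAD+ and 30 uM prostaglandin E2; NADH fluorescence (360/450 nm) read 5 times over 30-s intervals, last minus first.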
KDM4E inh = inhibitors of human JMJD2E histone demethylase; AID 2147; B2RXH2; JMJD2E catalytic domain, FDH-coupled NADH fluorescence (FDH is formaldehyde dehydrogenase); Potency, µM (highest dose often 57.1 µM), inactives show at the highest dose activity change, negative = inhibition, actives largely listed as inhibitors; actives 1.6% (n = 230,000);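 further: 0% = wells with enzyme and -100% = buffer wells without enzyme; nearly all actives have a fitted effect of over 50% in size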
LMNA splice mod = changes lamin A minigene splicing in HeLa cells | HeLa LMNA splicing GFP/RFP minigene ratio, 48 h | Potency, µM (top dose mostly 46.1 µM), without a hit: at the top dose ratio change, negative = inhibition, actives largely listed as inhibitors | actives 0.01% (n = 200,000) | AID 1487; active means well fitted inhibition curve with a large enough effect in the signal ratio, with a control signal flat, not every such curve was filed as active; inconclusive means small, poorly fitted or top-dose-only effect, or effect the other way, or a change in a side signal; the % refers to the signal ratio; further: on the % scale 0 is the no-effect control and ±100 the full control effect
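Read-out is the ratio of GFP to DsRed2 object intensity, acquired by 488 nm laser-scanning cytometry on HeLa lamin A-EGFP minigene reporter cells. Compound incubation 48 hrs at 37 °C in Opti-MEM with 2% FBS; DMSO 0.5% final.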
HTT ATP protect = cytoprotection in Huntington HTT-Q103 PC12 cell model; PC12 HTT-Q103 induced, cytoprotection, ATP luminescence, 40 h; Potency, µM (top dose mostly 56.4 µM), inactives show cytoprotection (ATP increase), usual class: activators; actives 0.14% (n = 230,000); AID 1471; active means well fitted curve in the direction sought with a large enough effect; inconclusive means small, poorly fitted or top-dose-only effect, or another doubt; inactive means no such curve, though single readings can be large; an effect the other way counts as inactive or inconclusive; further: % of control where 0% means no effect; nearly all actives have a fitted effect of over 45% in size
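ATP quantification (ATPlite) reports survival of PC12 cells in which tebufenozide, 100 nM final, switches on Htt exon 1 with 103 glutamines linked to GFP; compounds are titrated.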
HTT aggregate = inhibitors of mutant huntingtin aggregate formation in PC12 cells | PC12 HttQ103-GFP aggregates, Acumen cytometry, 40 h | Potency, µM (doses to about 46.1 µM), without a hit: top-dose activity change, negative = inhibition, actives largely listed as inhibitors | actives 1.1% (n = 220,000) | AID 1688; active means well fitted curve in the direction sought with a large enough effect; inconclusive means small, poorly fitted or top-dose-only effect, or another doubt; inactive means no such curve, though single readings can be large; an effect the other way counts as inactive or inconclusive; further: on the % scale 0 is the no-effect control and ±100 the full control effect; nearly all actives have a fitted effect of over 60% in size
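PC12 cells with ecdysone-inducible HTT exon1 Q103-GFP, induced by 100 nM tebufenozide, given compounds in a concentration series. GFP aggregates (1–25 um, 6 SD above background) counted in lysates by laser-scanning cytometry, 488 nm excitation.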
ALDH1A1 inh = ALDH1A1 (human) enzyme inhibition; P00352; Purified ALDH1A1, NADH fluorescence, propionaldehyde substrate; Potency, µM (highest dose often 75.3 µM), for inactives: at the top dose activity, negative = inhibition, most hits filed as inhibitors; actives 7.3% (n = 220,000); AID 1030;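 further: plate controls were no enzyme wells and a reference inhibitor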
Target sequence (P00352 whole entry, looked up): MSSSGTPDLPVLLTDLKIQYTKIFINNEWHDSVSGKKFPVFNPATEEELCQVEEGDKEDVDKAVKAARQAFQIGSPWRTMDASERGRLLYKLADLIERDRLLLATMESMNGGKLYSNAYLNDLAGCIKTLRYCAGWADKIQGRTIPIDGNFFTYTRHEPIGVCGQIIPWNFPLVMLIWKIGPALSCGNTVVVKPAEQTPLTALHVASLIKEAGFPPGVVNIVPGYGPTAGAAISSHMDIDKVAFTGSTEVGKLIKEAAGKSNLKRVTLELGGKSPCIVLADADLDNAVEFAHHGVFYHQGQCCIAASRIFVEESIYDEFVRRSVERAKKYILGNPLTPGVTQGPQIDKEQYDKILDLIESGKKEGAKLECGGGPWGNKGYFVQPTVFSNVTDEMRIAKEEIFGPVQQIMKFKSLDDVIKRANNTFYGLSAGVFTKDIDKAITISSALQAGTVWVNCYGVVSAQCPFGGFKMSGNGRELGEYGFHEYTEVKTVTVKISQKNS
An asterisk follows results filed as active; i = inactive; ? = inconclusive; / = not tested or not shown; ! = a repeat was not active; [ ] = dose if it differs, or a comment. An excerpt weighted towards active compounds, which were near 9.2% of everything screened. Unless noted, the call rests on the fitted dose curve; in most records, active means well fitted inhibition curve with a large enough effect (not every such curve was filed as active); inconclusive means small, poorly fitted or top-dose-only effect, or another doubt; inactive means no such curve, though single readings can be large or run the other way. Potency means the concentration at half of the fitted maximal effect.

SMILES	HPGD inh	KDM4E inh	LMNA splice mod	HTT ATP protect	HTT aggregate	ALDH1A1 inh
COc1cc(/C=C2\S/C(=N/S(=O)(=O)c3ccc(C)cc3)NC2=O)c([N+](=O)[O-])cc1OC	7.1µM*	-16%	-1%	28%[10 µM]	20%	?
COC(=O)c1scc(-c2ccc(C)cc2)c1S(=O)(=O)Nc1cc(OC)c(OC)c(OC)c1	/	/	-13%[46 µM]	/	/	/
CN1CCN(C(=O)c2ccc(C(F)(F)F)cc2)CC1	/	1%	-13%[46 µM]	16%	16%	9%
O=C(CSc1nc2c([nH]c3ccccc32)c(=O)n1-c1ccc(Cl)cc1)NCC1CCCO1 (stereo not drawn)	/	/	6%[46 µM]	/	/	/
COC(=O)N1[C@H](C)C=C[C@]1(Cc1ccccc1)C(=O)NCc1ccc(N(C)C)cc1	-14%	18µM*	/	-50%	/	8.9µM*
O=C(NCc1ccccn1)c1ccc(=O)oc1	-22%	?	0%	-79%[10 µM]	2.8µM*	?
O=C(NCc1ccc2c(c1)OCO2)C1CCC(CNS(=O)(=O)c2cccc3nsnc23)CC1 (stereo not drawn)	-2%	-2%	5%	-27%	-13%	?
O=C(CSc1ncnc2nc[nH]c12)c1ccccc1	28µM*!	-4%	?	7%[10 µM]	?	28µM*!
Cc1cc(C)n2c(SCC(=O)Nc3ccc(F)cc3)nnc2n1	/	-6%	/	-1%[10 µM]	16%[9.22 µM]	14µM*
CCS(=O)(=O)c1c([N+](=O)[O-])ncn1C	-9%	-1%	?	/	3.5µM*	-2%
COc1ccc(C(=O)Nc2ccccc2C(=O)O)cc1Cl	-16%	-13%	-14%	-29%[10 µM]	?	?
CCOc1ccccc1CNC(=O)c1cnc2sc(N3CCCC3)nn2c1=O	/	/	-2%[46 µM]	/	/	/
CN(Cc1cnn(C)c1)C(=O)c1sc2cccc(Cl)c2c1Cl	28µM*	-2%	?	7%	-18%	?
O=C(CN1CCOCC1)Nc1ccccc1-c1ccccc1	-13%	-1%	3%	8%	22%	14µM*
CCC(C)C(NCc1cccc(C)c1)C(=O)O (stereo not drawn)	/	/	/	-11%[0.074 µM]	/	/
Cc1cc(C(=O)CSc2nnc(-c3ccco3)o2)c(C)n1-c1ccc2c(c1)OCCO2	-15%	-4%	-10%	10%[10 µM]	8.9µM*	-8%
Cc1cccc(C2(c3cccc(C)c3)CC2C(=O)Nc2ccc([N+](=O)[O-])cc2O)c1 (stereo not drawn)	18µM*	-29%	?	5%[10 µM]	?	-4%
O=C(c1cc2ncc(Br)cn2n1)N1CCCCC1	/	1%	/	-12%	7%	?
O=C(Cn1c(=S)[nH]c2ccccc21)c1ccccc1	-8%	?	?	4%[10 µM]	-13%	-10%
O=C(COC(=O)c1ccc([N+](=O)[O-])s1)Nc1ncc(C(F)(F)F)cc1Cl	-27%	20µM*	2%	22%[1.9 µM]	-1%	18µM*
COc1cc2c(cc1OC)C(CCN)=NCC2	-14%	/	/	8%[10 µM]	/	-7%[13.5 µM]
CC1CCCCN1C(=O)CSc1nc2cc3c(cc2c(=O)n1Cc1ccc2c(c1)OCO2)OCO3 (stereo not drawn)	-27%	4%	1%	-8%[0.074 µM]	-17%	22µM*
CCOc1ccc(S(=O)(=O)Nc2nc3ccc(OC)cc3s2)cc1	-23%	2%	-2%	20%	13%	5%
CN(C)c1ccc(/C=C2\C(=O)Nc3ccccc32)cc1	?	-5%	28µM*	-143%	/	7.1µM*
CCCCn1c(CN2CCN(c3ccccc3)CC2)nc2c1c(=O)n(C)c(=O)n2C	-5%	-2%	?	9%[10 µM]	?	?
Cc1ccc(NC(=O)CN2C(=O)S/C(=C/c3ccc(-c4cc(C(=O)O)ccc4C)o3)C2=O)cc1C	32µM*	?	-2%	-6%	13%	?
CC1CN(c2ccc(S(=O)(=O)N3CCCC3)cn2)CC(C)O1 (stereo not drawn)	/	-15%	/	12%[10 µM]	-15%[9.22 µM]	/
CCOC(=O)c1sc(NS(=O)(=O)c2ccccc2)nc1C	-12%	-7%	4%	-17%	-4%	-14%
